Assay results reported in the supplement of paper PMC11732987, “Enantioselective OTUD7B fragment discovery through chemoproteomics screening and high-throughput optimisation” (Communications Chemistry, 2025).

Assays:
Experiment in all cases: log2 ratio of Biotin-Ahx-Ub-VS probe labelling (fragment/DMSO); higher = less target engagement (more negative = stronger competition), active = hit call of the paper (q ≤ 0.05, log2 ratio ≤ -1)
Conditions in all cases: compound concentration: 200 uM; treatment time: 3 h
ALG13 = target: T1, ALG13 (UniProt Q9NP73)
T1 sequence (whole entry): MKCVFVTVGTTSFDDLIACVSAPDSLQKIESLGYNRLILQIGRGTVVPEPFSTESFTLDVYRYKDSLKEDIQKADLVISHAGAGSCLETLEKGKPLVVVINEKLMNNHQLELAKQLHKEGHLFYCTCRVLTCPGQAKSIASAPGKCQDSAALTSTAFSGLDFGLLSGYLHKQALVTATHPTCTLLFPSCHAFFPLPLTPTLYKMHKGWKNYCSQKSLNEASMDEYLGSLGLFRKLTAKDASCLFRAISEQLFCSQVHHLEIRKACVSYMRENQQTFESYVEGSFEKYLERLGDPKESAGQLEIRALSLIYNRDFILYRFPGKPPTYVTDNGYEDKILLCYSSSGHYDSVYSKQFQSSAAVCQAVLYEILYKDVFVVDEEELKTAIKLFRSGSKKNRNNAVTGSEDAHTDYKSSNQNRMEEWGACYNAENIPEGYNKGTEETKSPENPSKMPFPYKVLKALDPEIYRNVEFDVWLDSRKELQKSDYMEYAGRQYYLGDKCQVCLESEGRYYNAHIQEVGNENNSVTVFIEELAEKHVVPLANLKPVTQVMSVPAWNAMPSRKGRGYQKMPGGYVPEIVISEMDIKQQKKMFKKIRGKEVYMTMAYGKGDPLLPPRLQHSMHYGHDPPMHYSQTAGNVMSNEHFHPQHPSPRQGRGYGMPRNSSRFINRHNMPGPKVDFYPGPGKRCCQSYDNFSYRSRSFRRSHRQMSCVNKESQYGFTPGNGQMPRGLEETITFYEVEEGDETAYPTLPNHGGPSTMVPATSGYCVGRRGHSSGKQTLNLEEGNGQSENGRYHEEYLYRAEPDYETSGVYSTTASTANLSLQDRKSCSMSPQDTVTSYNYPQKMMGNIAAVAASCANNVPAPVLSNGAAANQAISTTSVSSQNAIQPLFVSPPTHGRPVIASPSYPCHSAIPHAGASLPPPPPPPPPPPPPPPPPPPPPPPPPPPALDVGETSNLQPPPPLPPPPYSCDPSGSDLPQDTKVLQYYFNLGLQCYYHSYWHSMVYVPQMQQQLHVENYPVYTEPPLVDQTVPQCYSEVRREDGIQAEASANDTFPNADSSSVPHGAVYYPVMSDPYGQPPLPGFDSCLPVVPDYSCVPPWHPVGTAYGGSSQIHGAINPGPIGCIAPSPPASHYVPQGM
Method in brief: (§1)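 Triplicate samples of HEK293T lysate, 495 µg each, received fragment at 200 µM or vehicle for 3 h, followed by Biotin-Ahx-Ub-VS (0.5 µM final) for 1 h. After NeutrAvidin enrichment of labelled DUBs and LysC/trypsin digestion, peptides were run by diaPASEF LC-MS/MS. The values are average log2 fragment/vehicle ratios from global-median-normalised Spectronaut label-free quantities, tested by unpaired t-test on proteins having ≥2 unique peptides.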

ATXN3 = ATXN3 (UniProt P54252)
Method in brief: as §1

BAP1 = target: T2, BAP1 (UniProt Q92560)
T2 sequence (whole entry): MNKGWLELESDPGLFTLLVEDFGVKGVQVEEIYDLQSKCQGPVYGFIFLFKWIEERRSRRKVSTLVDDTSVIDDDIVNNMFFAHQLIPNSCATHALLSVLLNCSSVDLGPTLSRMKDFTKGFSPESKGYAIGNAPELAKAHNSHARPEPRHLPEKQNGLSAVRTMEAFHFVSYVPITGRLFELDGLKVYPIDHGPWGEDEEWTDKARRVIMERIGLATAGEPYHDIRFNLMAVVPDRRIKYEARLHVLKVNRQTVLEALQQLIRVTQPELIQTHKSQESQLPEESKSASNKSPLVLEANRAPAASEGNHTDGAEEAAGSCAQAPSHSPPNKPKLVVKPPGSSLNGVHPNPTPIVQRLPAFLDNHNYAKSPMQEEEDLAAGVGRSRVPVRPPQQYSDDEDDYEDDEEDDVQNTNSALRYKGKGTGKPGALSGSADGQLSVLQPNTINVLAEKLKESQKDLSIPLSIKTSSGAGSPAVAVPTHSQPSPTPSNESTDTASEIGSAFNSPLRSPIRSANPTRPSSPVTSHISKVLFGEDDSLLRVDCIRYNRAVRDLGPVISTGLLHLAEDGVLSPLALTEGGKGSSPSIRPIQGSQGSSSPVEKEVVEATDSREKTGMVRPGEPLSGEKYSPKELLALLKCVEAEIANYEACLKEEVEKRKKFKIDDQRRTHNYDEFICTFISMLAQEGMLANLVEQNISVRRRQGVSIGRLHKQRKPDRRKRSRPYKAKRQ
Method in brief: as §1

EIF3F = EIF3F (UniProt O00303)
Method in brief: as §1

EIF3H = EIF3H (UniProt O15372)
Method in brief: as §1

FAM105A = target: T3, FAM105A (UniProt Q9NUU6)
T3 sequence (whole entry): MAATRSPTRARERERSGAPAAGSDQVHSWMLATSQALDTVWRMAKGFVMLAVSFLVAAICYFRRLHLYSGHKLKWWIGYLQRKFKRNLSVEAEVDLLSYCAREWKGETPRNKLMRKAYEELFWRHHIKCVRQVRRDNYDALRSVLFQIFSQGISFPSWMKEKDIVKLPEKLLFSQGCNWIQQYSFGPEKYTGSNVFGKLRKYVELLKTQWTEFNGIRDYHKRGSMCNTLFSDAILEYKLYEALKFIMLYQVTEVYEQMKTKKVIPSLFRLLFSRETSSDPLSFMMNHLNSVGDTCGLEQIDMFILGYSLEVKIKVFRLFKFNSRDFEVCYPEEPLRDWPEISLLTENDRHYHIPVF
Method in brief: as §1

OTUB1 = OTUB1 (UniProt Q96FW1)
Method in brief: as §1

OTUD4 = target: T4, OTUD4 (UniProt Q01804)
T4 sequence (whole entry): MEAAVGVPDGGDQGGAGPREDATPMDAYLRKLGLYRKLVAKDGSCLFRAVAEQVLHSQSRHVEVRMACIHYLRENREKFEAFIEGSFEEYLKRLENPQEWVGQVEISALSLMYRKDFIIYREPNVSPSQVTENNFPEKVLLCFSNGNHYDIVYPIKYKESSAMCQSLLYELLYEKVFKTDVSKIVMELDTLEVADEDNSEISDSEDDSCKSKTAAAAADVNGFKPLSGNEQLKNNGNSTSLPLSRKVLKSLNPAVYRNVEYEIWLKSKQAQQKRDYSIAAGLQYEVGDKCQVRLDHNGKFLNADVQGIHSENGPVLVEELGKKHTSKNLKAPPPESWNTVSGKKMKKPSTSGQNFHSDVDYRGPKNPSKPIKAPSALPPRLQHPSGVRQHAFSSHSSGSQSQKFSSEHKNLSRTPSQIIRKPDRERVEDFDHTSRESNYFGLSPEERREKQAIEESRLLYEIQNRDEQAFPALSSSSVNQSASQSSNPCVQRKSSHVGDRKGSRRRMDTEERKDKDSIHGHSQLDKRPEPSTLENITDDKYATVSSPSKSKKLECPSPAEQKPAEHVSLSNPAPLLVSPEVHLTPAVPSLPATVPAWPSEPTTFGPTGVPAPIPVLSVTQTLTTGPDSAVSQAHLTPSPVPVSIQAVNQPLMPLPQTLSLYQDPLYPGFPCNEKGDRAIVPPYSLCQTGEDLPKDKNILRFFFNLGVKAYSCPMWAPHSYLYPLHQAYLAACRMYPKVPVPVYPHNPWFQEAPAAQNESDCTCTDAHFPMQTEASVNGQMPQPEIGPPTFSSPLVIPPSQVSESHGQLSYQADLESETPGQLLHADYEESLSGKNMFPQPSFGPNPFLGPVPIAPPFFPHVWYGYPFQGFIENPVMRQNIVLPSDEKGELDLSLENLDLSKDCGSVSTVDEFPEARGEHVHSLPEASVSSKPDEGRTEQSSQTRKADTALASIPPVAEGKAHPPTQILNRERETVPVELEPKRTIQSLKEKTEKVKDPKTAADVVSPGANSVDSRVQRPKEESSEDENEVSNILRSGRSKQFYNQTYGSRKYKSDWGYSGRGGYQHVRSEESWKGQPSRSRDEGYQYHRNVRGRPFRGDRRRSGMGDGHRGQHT
Method in brief: as §1

OTUD5 = target: T5, OTUD5 (UniProt Q96G74)
T5 sequence (whole entry): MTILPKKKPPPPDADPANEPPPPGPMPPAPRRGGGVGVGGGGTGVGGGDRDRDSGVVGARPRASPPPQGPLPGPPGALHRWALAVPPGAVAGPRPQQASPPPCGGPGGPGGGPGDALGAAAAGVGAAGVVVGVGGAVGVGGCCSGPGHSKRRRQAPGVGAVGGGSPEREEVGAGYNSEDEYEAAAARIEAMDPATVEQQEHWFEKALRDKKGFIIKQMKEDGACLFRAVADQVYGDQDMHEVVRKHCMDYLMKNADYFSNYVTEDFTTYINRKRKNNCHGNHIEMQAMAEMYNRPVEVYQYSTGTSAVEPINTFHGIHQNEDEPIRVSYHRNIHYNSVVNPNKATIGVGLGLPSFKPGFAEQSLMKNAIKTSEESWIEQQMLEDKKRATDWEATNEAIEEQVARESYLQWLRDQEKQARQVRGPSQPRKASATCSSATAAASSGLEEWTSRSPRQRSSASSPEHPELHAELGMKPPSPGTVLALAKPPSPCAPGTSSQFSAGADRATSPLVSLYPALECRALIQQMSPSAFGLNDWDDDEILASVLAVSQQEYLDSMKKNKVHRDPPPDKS
Method in brief: as §1

Measured: log2 ratio of Biotin-Ahx-Ub-VS probe labelling

Chain of OTUB1 (Q96FW1 whole entry): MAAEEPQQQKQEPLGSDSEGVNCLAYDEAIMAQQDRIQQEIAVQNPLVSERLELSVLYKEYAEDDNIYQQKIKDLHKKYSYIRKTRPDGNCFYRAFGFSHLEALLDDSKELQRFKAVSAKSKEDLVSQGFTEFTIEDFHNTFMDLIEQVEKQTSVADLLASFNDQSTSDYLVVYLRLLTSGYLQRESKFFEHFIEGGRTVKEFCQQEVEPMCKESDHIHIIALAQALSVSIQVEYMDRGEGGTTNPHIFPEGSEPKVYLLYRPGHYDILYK
Chain of ATXN3 (P54252 whole entry): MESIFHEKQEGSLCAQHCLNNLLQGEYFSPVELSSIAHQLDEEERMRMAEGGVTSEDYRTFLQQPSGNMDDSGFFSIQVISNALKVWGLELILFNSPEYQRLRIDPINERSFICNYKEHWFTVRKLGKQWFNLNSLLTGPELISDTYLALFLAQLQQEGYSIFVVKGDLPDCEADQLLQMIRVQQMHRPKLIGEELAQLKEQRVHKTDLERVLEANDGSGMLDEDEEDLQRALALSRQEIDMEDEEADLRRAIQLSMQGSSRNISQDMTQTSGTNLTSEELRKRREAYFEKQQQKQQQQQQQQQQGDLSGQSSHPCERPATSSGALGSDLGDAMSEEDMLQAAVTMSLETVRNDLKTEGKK
Chain of EIF3H (O15372 whole entry): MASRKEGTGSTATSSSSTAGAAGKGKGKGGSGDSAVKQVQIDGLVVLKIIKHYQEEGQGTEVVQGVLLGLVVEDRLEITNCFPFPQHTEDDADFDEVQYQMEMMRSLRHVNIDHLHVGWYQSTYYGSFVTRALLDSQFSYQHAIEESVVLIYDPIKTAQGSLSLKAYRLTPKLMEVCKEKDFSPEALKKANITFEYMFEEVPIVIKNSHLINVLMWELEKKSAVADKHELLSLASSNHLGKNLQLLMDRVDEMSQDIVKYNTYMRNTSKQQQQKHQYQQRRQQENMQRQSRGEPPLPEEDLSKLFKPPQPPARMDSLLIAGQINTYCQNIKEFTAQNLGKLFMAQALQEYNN
Chain of EIF3F (O00303 whole entry): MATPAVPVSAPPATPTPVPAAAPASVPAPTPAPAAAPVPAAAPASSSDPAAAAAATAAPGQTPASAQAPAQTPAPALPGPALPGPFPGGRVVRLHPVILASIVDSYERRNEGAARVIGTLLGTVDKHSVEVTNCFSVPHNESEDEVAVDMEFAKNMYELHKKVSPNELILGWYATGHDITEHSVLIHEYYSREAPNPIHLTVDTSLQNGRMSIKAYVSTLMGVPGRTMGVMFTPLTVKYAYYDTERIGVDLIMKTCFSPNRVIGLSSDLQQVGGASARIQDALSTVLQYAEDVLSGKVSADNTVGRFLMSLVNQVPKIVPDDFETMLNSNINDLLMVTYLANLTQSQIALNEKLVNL

CC(=O)C1CCCCN1C(=O)CCl (centres undefined)
inactive: ALG13 0.0431 | ATXN3 0.025 | BAP1 -0.0781 | EIF3F -0.0667 | EIF3H 0.304 | FAM105A 0.264 | OTUB1 0.0807 | OTUD4 0.0774 | OTUD5 -0.219
